Assay outcomes: PubChem, National Center for Advancing Translational Sciences (NCATS)
GLP-1R inv ag: acts as inverse agonist at human GLP-1 receptor | actives 1.6% (n = 410,000) | HEK293 GLP-1R CRE-luciferase, luminescence, 24 h; GLP-1R form is constitutively active | P43220 | Potency, µM (series often up to 38.3 µM), hits mostly inhibitors; further: nearly all actives have a fitted effect of over 55% in size
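Inverse agonism was detected as reduced cAMP-driven luciferase luminescence after 24 h compound treatment. The cells were HEK293 clones expressing constitutively active human GLP-1R with the reporter. Reporter-only and GPR119 cell lines served as counterscreen controls.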
GLP-1R agonist: GLP-1 receptor (human) agonism; actives 0.007% (n = 380,000); Potency, µM (top dose mostly 45.6 µM), most hits filed as activators; HEK293 GLP-1R CRE-luciferase, luminescence, 4-6 h; cells express a hypersensitive GLP-1R form; AID 624172
D3 ag: activates the human D3 dopamine receptor | P35462 | D3R DiscoveRx beta-arrestin cells, luminescence, 90 min | max activation, % | actives 0.58% (n = 410,000); in the data active means max activation above about 30%
Target sequence (P35462 whole entry, looked up): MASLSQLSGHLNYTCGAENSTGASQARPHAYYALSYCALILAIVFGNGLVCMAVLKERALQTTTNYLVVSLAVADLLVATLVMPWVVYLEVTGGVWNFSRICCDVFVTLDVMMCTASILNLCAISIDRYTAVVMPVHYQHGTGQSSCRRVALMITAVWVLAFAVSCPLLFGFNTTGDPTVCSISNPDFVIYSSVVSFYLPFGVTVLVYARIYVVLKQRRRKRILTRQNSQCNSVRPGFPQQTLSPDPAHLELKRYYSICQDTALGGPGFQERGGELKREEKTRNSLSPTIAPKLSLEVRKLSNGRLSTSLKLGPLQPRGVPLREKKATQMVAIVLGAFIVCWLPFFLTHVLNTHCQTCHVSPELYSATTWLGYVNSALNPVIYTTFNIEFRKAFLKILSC
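Agonist mode: compounds and dopamine controls were applied to plated cells for 90 min at 37 degrees C after an overnight attachment at 1500 cells/well. Luminescent read-out followed 30 - 60 minutes at room temperature with DiscoveRx detection reagent.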
D3 antag: antagonists of human D3 dopamine receptor | P35462 | D3R cells, DiscoveRx beta-arrestin luminescence, antagonist mode; hits give low values | max response, negative = inhibition, % | actives 2.5% (n = 360,000) | AID 652054; in the data active means max response below about -50%; inconclusive means no clear call, values can overlap the other calls
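Cells expressing the human receptor were seeded at 1500 cells/well, incubated overnight at 37 degrees C in 5% CO2, then exposed to library compounds with dopamine controls for 90 minutes at 37 degrees C before luminescent detection.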
Each line names hits and unclear results; the compound was inactive in the other large screens. Only some compounds are listed: those with a hit (about 4.3% of all), similar ones and a draw of the others. Unless noted, the call rests on the fitted dose curve; in most records, active means well fitted curve in the direction sought with a large enough effect; inconclusive means small, poorly fitted or top-dose-only effect, or another doubt; inactive means no such curve, though single readings can be large; an effect the other way counts as inactive or inconclusive.

COc1ccc2nc(N(CCN(C)C)C(=O)c3ccc4ccccc4c3)sc2c1	D3 antag -62.7
O=[N+]([O-])c1cc(/C=N\Nc2nc(-c3ccccc3)cs2)ccc1O	none
COc1cccc(-c2ncc3ccccn23)c1	none
CCN(CC)S(=O)(=O)c1cc(-c2nnc(-c3ccc(Br)cc3)o2)ccc1Br	D3 antag -65
C[C@]12O[C@H](C[C@]1(O)CO)n1c3ccccc3c3c4c(c5c6ccccc6n2c5c31)CNC4=O	none (no result: GLP-1R inv ag, D3 antag)
COc1cccc(OCC(O)CN2CCN(c3ccccn3)CC2)c1 (configuration not stated)	D3 ag 34.7, D3 antag inconclusive
Cc1ccc(OCC(=O)Nc2ccc3nc(SCC(=O)N4CCCC4)sc3c2)cc1	none (no result: GLP-1R agonist, D3 antag)
O=C1CC(=O)N(CCNc2ncc(C(F)(F)F)cc2Cl)C(=O)N1	none
COc1ccc(-c2cc3ccccc3n2CC(O)CN2CCCCC2)cc1 (configuration not stated)	D3 antag -87
CCOC(=O)C1(CCOc2ccccc2)CCN(Cc2ccncc2)CC1	none
O=[N+]([O-])c1ccc(N/N=C/c2cn(Cc3ccc(F)cc3)c3ccccc23)nc1	GLP-1R inv ag inconclusive, D3 antag -54.2
O=C(NC1CCCC1)c1cc(COc2ccc3ncccc3c2)on1	none
CCc1ccccc1NC(=O)c1cnn2c(C(F)(F)F)cc(-c3ccc(OC)c(OC)c3)nc12	none (no result: D3 antag)
Nc1nc(N)c2cc(Sc3ccc4ccccc4c3)ccc2n1	GLP-1R inv ag 10µM
Cc1ccccc1CNC(=O)CCSCc1cnn(-c2ccccc2)c1-n1cccc1	GLP-1R inv ag 10µM (no result: GLP-1R agonist, D3 antag)
CCC(C)NC(=O)CCSc1nc(-c2ccc(OC)cc2)cc(C(F)(F)F)n1 (configuration not stated)	GLP-1R inv ag inconclusive (no result: D3 antag)
COc1cccc(OC)c1OCCCCN1CCC(Cc2ccccc2)CC1	GLP-1R inv ag inconclusive, D3 antag -75
COc1ccccc1-c1oc2ccccc2c1C#CC(C)(C)O	GLP-1R inv ag 10µM
Cc1ccc(Cn2ccsc2=NC(=O)COC(=O)c2ccc(NC(=O)CC#N)cc2)cc1	none
COc1cccc(CN2CCCC(C(=O)c3ccc4c(c3)OCO4)C2)c1O (configuration not stated)	GLP-1R inv ag inconclusive, D3 antag inconclusive
Cc1cccc(CS(=O)(=O)Cc2ccc(C(=O)NCc3ccc(F)cc3)o2)c1	none (no result: GLP-1R agonist, D3 antag)
S=c1[nH]ncn1/N=C/c1ccc(Br)cc1	D3 antag -109
COc1ccc(NC(=O)CSc2ncc3c(n2)-c2cc(Cl)ccc2N(Cc2ccccc2F)S3(=O)=O)cc1	none (no result: GLP-1R agonist, D3 antag)
O=C(/C=C/c1ccccc1)/C=C/c1ccccc1	GLP-1R inv ag inconclusive, D3 antag -58
Cc1ccc(Cl)cc1N1CCN(C(=O)c2cn(C3CCCCC3)c(=O)c3c2c2ccccc2n3C)CC1	none (no result: GLP-1R agonist, D3 antag)
CCc1ccc(CNC(=O)C(C)n2ccc3cc(S(=O)(=O)N4CCCCCC4)ccc32)cc1 (configuration not stated)	GLP-1R inv ag 10µM (no result: GLP-1R agonist, D3 antag)
COc1ccc(OC)c(C(c2nnnn2C2CCCC2)N2CCN(c3ccc(F)cc3)CC2)c1 (configuration not stated)	GLP-1R inv ag inconclusive
COc1ccc(-c2nn3c(-c4ccccc4C)nnc3c3ccccc23)cc1	none (no result: GLP-1R agonist, D3 antag)
COc1ccccc1C1CCN(Cc2ccc(Cl)cc2Cl)CC1	D3 antag -96
CCc1cc2c(cc3c(=O)n(CC(=O)NC4CCC(C)CC4)nc(CC)n32)s1 (configuration not stated)	none (no result: GLP-1R agonist, D3 antag)
Cc1[nH]c2ccccc2c1CN1CCC(CO)(Cc2ccccc2)CC1	GLP-1R inv ag inconclusive
CC(/C=N/Nc1nc(N2CCCCC2)nc(N2CCCCC2)n1)=C\c1ccccc1	D3 ag 39.3
COCCNC(=O)/C(C#N)=C/c1cc(C(C)C)c(OC)cc1C	GLP-1R inv ag inconclusive, D3 antag -77.2
OC(CNCCc1ccc(Cl)cc1)COc1cc(Cl)ccc1Cl (configuration not stated)	GLP-1R inv ag 10µM
O=C(Nc1cccc(C(F)(F)F)c1)c1cnn(-c2cccc(F)c2)c1C1CCNCC1	GLP-1R inv ag inconclusive (no result: GLP-1R agonist, D3 antag)
Cc1cccc(C)c1NS(=O)(=O)c1ccc(NC(=O)c2ccc(Cl)c([N+](=O)[O-])c2)cc1	GLP-1R inv ag inconclusive, D3 antag -78
CCc1ccc(CNC(=O)CCCn2ccc3cc(S(=O)(=O)N4CCCC4)ccc32)cc1	GLP-1R inv ag 8.91µM (no result: GLP-1R agonist, D3 antag)
O=C1CC(c2ccc3c(c2)OCCO3)Oc2ccccc21 (configuration not stated)	GLP-1R inv ag inconclusive
